High-throughput results: PubChem BioAssay, National Center for Advancing Translational Sciences (NCATS)
Compounds with a hit are over-represented: about 2.4% of the library has one in this group of screens.
Tb PFK block: inhibitors of T. brucei phosphofructokinase | O15648 | T. brucei PFK, ADP-Glo luminescence | Potency, µM (top dose mostly 57.5 µM), without a hit: top-dose activity, negative = inhibition, most hits filed as inhibitors | hit rate 0.17% among 330,000;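 also: 0% = uninhibited 1x PFK enzyme wells and -100% = no-enzyme wells; nearly all actives have a fitted effect of over 60% in size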
Target sequence (O15648 whole entry, looked up): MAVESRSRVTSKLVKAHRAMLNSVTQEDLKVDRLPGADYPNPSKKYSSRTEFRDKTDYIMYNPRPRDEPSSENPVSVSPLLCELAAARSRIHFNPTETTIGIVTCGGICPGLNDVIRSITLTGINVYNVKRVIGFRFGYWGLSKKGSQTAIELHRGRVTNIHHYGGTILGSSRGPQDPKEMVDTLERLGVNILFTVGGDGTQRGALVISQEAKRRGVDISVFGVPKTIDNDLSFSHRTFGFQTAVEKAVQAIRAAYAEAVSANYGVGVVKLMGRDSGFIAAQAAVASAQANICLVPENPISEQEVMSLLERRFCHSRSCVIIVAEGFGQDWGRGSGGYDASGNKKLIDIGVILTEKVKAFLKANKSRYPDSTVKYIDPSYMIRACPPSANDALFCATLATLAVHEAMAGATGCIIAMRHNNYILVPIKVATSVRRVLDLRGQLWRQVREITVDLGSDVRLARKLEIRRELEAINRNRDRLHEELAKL
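1.25 nM PFK with 0.5 mM F6P and 0.1 mM ATP in 0.1 M TEA pH 8.0, 5 mM MgCl2, incubated 45 min at room temperature; ADP measured by ADP-Glo luminescence; compounds titrated up to 57 uM.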
Rango dissoc inh: inhibition of RanGTP-driven Rango-importin beta dissociation; Biochemical FRET Rango-importin beta, RanGTP-induced dissociation; Potency, µM (top dose mostly 46.1 µM), for inactives: at the highest dose activity change, negative = inhibition; hit rate 0.071% among 340,000; calls by dose curve; also: % of control where 0% means no effect; nearly all actives have a fitted effect of over 45% in size
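Rango FRET biosensor (snurportin-1 IBB flanked by N-terminal EYFP and C-terminal CFP10) at 0.1 uM, with 0.25 uM importin beta in PBS, 1mM DTT, 0.02% Tween-20, 0.1% BSA. 0.6 uM Ran, 2mM GTP and 0.2 uM RCC1 were then added for 45 min at room temperature. Inhibition read as loss of FRET rise.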
ELG1 DNA repair: blocks ELG1-dependent DNA repair in HEK293T cells; HEK293T ELG1-luciferase reporter, luminescence, 16 h; DNA damage induced by 5-fluorouridine; Potency, µM (titrated, usually from 46.1 µM), for inactives: top-dose activity change, negative = inhibition, actives largely listed as inhibitors; hit rate 2.3% among 330,000; also: % is scaled to controls: 0 for no effect and ±100 for the full control effect; nearly all actives have a fitted effect of over 55% in size
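Quantitative HTS, concentration-response format. 2,000 cells/well co-treated with 5-fluorouridine and compound, 16 hr in 5% CO2 at 37 °C; ONE-Glo luminescence read after 30 min.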
Rango complex inh: prevents formation of the Rango-importin beta complex; Q14974; Rango CFP/YFP FRET sensor + importin beta, 45 min; Potency, µM (titrated, usually from 92.2 µM), without a hit: at the top dose inhibition of complex formation; hit rate 0.031% among 340,000; AID 540263; calls by dose curve;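 also: 0% = DMSO wells and 100% = buffer wells lacking importin beta; nearly all actives have a fitted effect of over 15% in size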
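Inhibition scored from the CFP 486 nm/YFP 530 nm FRET ratio 45 min after adding 0.125 microM importin beta to 50 nM Rango biosensor preincubated 5 min with compound (room temperature, PBS with DTT, Tween-20, BSA). No-importin wells as positive control.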
PGK inhibitor: inhibitors of T. brucei phosphoglycerate kinase; PGK/GAPDH coupled, Kinase-Glo luminescence, 60 min; hit rate 0.043% among 380,000; Potency, µM (titrated, usually from 57.5 µM), for the others: at the top dose activity change, negative = inhibition, most hits filed as inhibitors; also: % is scaled to controls: 0 for no effect and ±100 for the full control effect; nearly all actives have a fitted effect of over 60% in size
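Luminescent ATP detection (Kinase-Glo Plus) follows a 60-minute room-temperature incubation, with wells lacking PGK as controls. Buffer: 100 mM TEA (pH 7.6), 5 mM MgCl2, 0.01% Tween-20. Coupling enzyme GAPDH (100 nM final) supplies unstable 1,3-BPG in-well.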
PKM2 act: activators of human pyruvate kinase M2. P14618. purified PKM2, Kinase-Glo ATP luminescence, activation; response scale: 0% is enzyme alone, no compound. Potency, µM (doses to about 57.5 µM), inactives show at the highest dose activation, hits mostly activators. hit rate 0.34% among 260,000; also: % is scaled to controls: 0 for no effect and ±100 for the full control effect; nearly all actives have a fitted effect of over 55% in size
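hPK-M2, >95% pure; 0.1 mM ADP / 0.5 mM PEP final; imidazole pH7.2 buffer w/ 7 mM MgCl2, 50 mM KCl; 1 h RT; Kinase-Glo lum. Intermediate enzyme activity for dual inhibitor/activator qHTS.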
* hit, by the source's call; i = inactive; u = inconclusive; x = not tested or not shown; [ ] = dose if it differs, or a comment. Unless noted, calls follow the shape of the dose curve; as a rule, active = well fitted curve in the direction sought with a large enough effect; inconclusive = small, poorly fitted or top-dose-only effect, or another doubt; inactive = no such curve, though single readings can be large; an effect the other way counts as inactive or inconclusive. Potency is read from the fitted curve at half-maximal effect.

SMILES	Tb PFK block	Rango dissoc inh	ELG1 DNA repair	Rango complex inh	PGK inhibitor	PKM2 act
COc1ccc(NC(=O)[C@H]2O[C@@H]3OC(C)(C)O[C@@H]3[C@H]3OC(C)(C)O[C@H]32)c(OC)c1	x	x	x	x	7%	x
Cc1cccc(NC(=O)CSc2nc(C)nc3c2c(=O)n(C)c(=O)n3C)c1	1%	0%	-9%	0%	1%	3%
CSCCC(NS(=O)(=O)c1ccc2c(c1)OCCO2)C(=O)N(C)Cc1ccccc1F (stereo not given)	7%	9%	16µM*	-1%	-6%	x
COc1cccc(NC(=O)c2ccnc(N3CCC(C(=O)NCc4ccccc4OC)CC3)c2)c1	0%	6%	-1%	1%	i	x
Cc1ccc2nc(/C(C#N)=C\c3ccc(Oc4ccc([N+](=O)[O-])cn4)cc3)[nH]c2c1	0%	-22%	5.2µM*	0%	-3%	-16%
CN(C)S(=O)(=O)c1cccc(NC(=O)c2ccc(N3CCOCC3)c([N+](=O)[O-])c2)c1	-5%	13%	18µM*	-5%	1%	-16%
C=CCOCCn1[nH]c2ccccc2c1=O	-7%	-16%	9%	2%	-6%	x
CN(C)C(=O)/C(=C\c1ccc(-c2cccc([N+](=O)[O-])c2)o1)NC(=O)c1ccccc1	-1%	-2%	21µM*	u	-8%	6%
COc1ccc(OC)c(CNC(=O)C2COc3ccccc3C2)c1 (stereo not given)	x	x	x	x	-3%	x
CC1(C)Cc2c(sc(NC(=O)C(=O)N3CCCCC3)c2C(=O)O)CO1	-3%	-7%	12%	u	i	x
CCOc1cc(NC(=S)NCC2CCCO2)c(OCC)cc1NC(=O)c1ccccc1F (stereo not given)	-2%	0%	23µM*	-3%	i	8%
COc1ccc(CN(C)C(=O)c2ccncc2)c(OC)c1	0%	-1%	14%	-4%	-6%	0%
CC1(C)CC2(CC(c3ccc(F)cc3)c3ccc(O)cc3O2)NC(=S)N1 (stereo not given)	4%	-23%	-2%	-1%	-6%	0%
COc1ccccc1C(=O)OCC(=O)N1CCC(Cc2ccccc2)CC1	-3%	6%	u	2%	i	x
O=C(c1cnn2c(C(F)(F)F)cc(-c3ccco3)nc12)N1CCc2ccccc2C1	-9%	u	23µM*	u	x	1%
COc1ccc(NC(=O)C2CC(=O)N/C(=N/NC(=O)c3ccc(Cl)cc3)S2)cc1 (stereo not given)	0%	1%	16%	2%	-1%	-1%
CSc1ccc(CCNC(=O)CCc2nnc3ccc(N4CCOCC4)nn23)cc1	-3%	-3%	20%	-2%	2%	0%
Cc1ccccc1NS(=O)(=O)c1ccc(C(=O)N2CCCC2)cc1	1%	0%	8%	-1%	i	x
COc1ccc(CNC(=O)CCc2c(C)nc3cc(-c4ccccc4OC)nn3c2C)cc1	-3%	4%	-23%	5%	-10%	-6%
CCC(C)Nc1nnnc2c1sc1nc3c(cc12)COC(C)(C)C3 (stereo not given)	-4%	41%	23µM*	2%	-12%	7%
CCCCNC(=S)N(C)/N=C/c1ccc(OCC(=O)Nc2ccc(OC)cc2)c(OC)c1	3%	1%	10µM*	-6%	-4%	7%
Cc1cccc(N2CCN(C(=O)c3ccc4nc(N5CCCCC5)sc4c3)CC2)c1C	-6%	-6%	23µM*	-1%	-2%	-1%
CNC(=S)/N=C/NOCc1ccc(Cl)cc1Cl	-1%	2%	12µM*	-3%	-7%	2%
COc1cc(-c2nc3c(c(C)nn3-c3ccccc3)c3cc(OC)c(OC)cc23)ccc1O	1%	-7%	18µM*	-3%	-2%	9%
COC(=O)c1c(NC(=S)NNC(=O)c2ccc(Cl)s2)sc(C(=O)N(C)C)c1C	1%	0%	-1%	1%	0%	2%
SMILES	Tb PFK block	Rango dissoc inh	ELG1 DNA repair	Rango complex inh	PGK inhibitor	PKM2 act
CCCc1nc(SCC(=O)N2CCC(C)CC2)c2c(=O)n(C)c(=O)n(C)c2n1	-7%	-8%	u	0%	-2%	4%
Nc1[nH]nc2nc3ccccc3cc12	1%	u	25%	-3%	-9%	9%
Cc1onc(-c2c(Cl)cccc2Cl)c1C(=O)c1c[nH]c(C(=O)NCC2CCCO2)c1 (stereo not given)	-5%	-3%	18µM*	-2%	-2%	-7%
CCOC(=O)c1c(NC(=O)CSc2ccccc2C(=O)O)sc(C)c1C	-20%	-28%	-15%	u	-3%	-3%
Cn1c2ccc(F)cc2c2nnc(SCC(=O)Nc3cccc(O)c3)nc21	2%	8%	-7%	-6%	2%	0.32µM*
O=C(NCc1nnc2c(C(F)(F)F)cc(Cl)cn12)c1ccco1	-5%	13%	u	0%	1%	14µM*
CCC(CO)NCc1cc(OC)c(OCC(=O)NCCc2ccccc2)cc1Br (stereo not given)	3%	-20%	-8%	0%	-7%	-4%
CCOc1cccc(C(=O)Nc2cccc(-c3nnc(-c4ccccc4)o3)c2)c1	1%	0%	9.2µM*	1%	-2%	1%
COc1cc(=O)[nH]c(SC(C)C(=O)Nc2cc(C)on2)n1 (stereo not given)	0%	-2%	17%	-2%	-1%	0%
Cc1ccc(NC(=O)CN2C(=O)N/C(=C/c3ccccc3OCc3cccc(C(=O)O)c3)C2=O)cc1	u	8%	u	u	22µM*	x
CC(=O)N1CC(=O)N=C1SCC(=O)Nc1nc(C)c(-c2ccccc2)s1	-4%	1%	u	4%	-2%	20µM*
CN=C1S/C(=C\c2ccc(N3CCOCC3)cc2C)C(=O)N1C	0%	-13%	8.2µM*	u	-8%	-1%
Cc1ccccc1OCC(O)CN1CCN(CCN2C(=O)c3cccc4cccc(c34)C2=O)CC1 (stereo not given)	10%	1%	23µM*	-6%	i	1%
O=C(c1cc2c(s1)-c1ccccc1OC2)N1CCc2ccccc2C1	4%	7%	u	-3%	-5%	-17%
Cc1ccc(-n2nnnc2SCC(=O)Nc2ccccc2N2CCCCC2)cc1C	2%	15%	9.2µM*	-1%	i	-21%
Nc1c(C(=O)NCc2ccc(F)cc2)c2nc3ccccc3nc2n1CCCN1CCOCC1	1%	u	u	u	-5%	1%
